Data on 40 molecules can be found in PubChem BioAssay (Tox21).

Structures are written as SMILES. Unmarked numbers belong to inactive results. Activity calls are given as the source filed them. Calls come from the whole dose curve; as a rule, active = well fitted curve in the direction sought with a large enough effect in the repeat runs; inconclusive = weak or mixed curves; inactive = flat fitted curve, though single readings scatter.
% is set by controls: 0 for no effect and ±100 for the full control effect.

The nature of the assay: qHTS assay to test for compound auto fluorescence at 535 nm (green) in HEK293 cells (AID 720680). The conditions noted are these: green autofluorescence 485/535 nm; series mostly up to 91.3 µM; fluorescence, % of fluorescein: at the top concentration. From the text: U.S. Tox21 Program National Center for Advancing Translational Sciences [NCATS] NIH Chemical Genomics Center [NCGC] U.S. Environmental Protection Agency [EPA] National Institutes of Environmental Health Sciences [NIEHS] National Toxicology Program [NTP] U.S. Food and Drug Administration [FDA] Tox21 Assay Overview: Compound auto fluorescence often interferes with screening of the compound library against various biological targets and signaling pathways. Some of these compounds may have fluorophoric properties. Such properties may interfere with the assay outputs resulting in false positives and/or negatives. To decrease such complications and ensure the compound activities are relevant in terms of biological response, the Tox21 10K compound library was screened for auto fluorescence. From the fluorophores used as reporter signals in our screening assays, the auto fluorescence equivalencies of compounds against three fluorophores have been evaluated: Triamterene, Fluorescein and Rose Bengal sodium for blue, green and red fluorescence, respectively. The fluorescence intensities were measured using Excitation/Emission wavelengths at 405/460nm, 485/535nm and 540/590nm for blue, green and red labels, respectively. This assay includes the green fluorescence data.
Tox21 Assay Protocol Summary: 2,000 HEK293 cells in 5 uL of culture medium containing 10% dialyzed FBS per well were dispensed into black wall/clear bottom 1536-well plates using a Multidrop Combi Dispenser (Thermo Scientific). The assay plates were incubated for 4-5 hr at 37C to allow cell attachment to the well bottom, followed by the transfer of 23 nL compound or DMSO vehicle by a pintool work station (Kalypsys, San Diego, CA). After the assay plates were incubated overnight at 37C and 5% CO2, fluorescence intensities in the assay plates were measured by an Envision (PerkinElmer, Shelton, CT) plate reader using three labels for measuring blue, green and red fluorescence at […] 460, 535 and 590nm respectively.
On to `N#CCCSCCC#N`, for which the “fluorescence, % of fluorescein” value is 0.0233%.

Take `C[C@H]1CC[C@@H]2[C@@H](C)[C@H]3[C@H](C[C@H]4[C@@H]5CC=C6CC(O[C@@H]7O[C@H](CO)[C@H](O)[C@H](O[C@@H]8O[C@H](CO)[C@@H](O)[C@H](O)[C@H]8O)[C@H]7O[C@H]7O[C@@H](C)[C@H](O)[C@@H](O)[C@H]7O)CC[C@]6(C)[C@H]5CC[C@]34C)N2C1` (stereo not given in full): the call was inactive.

Take `CCCSP(=O)(OCC)SCCC`: the “fluorescence, % of fluorescein” value is -0.162% [at 95.7 µM].

On to `CN(C)S(=O)(=O)N(SC(F)(Cl)Cl)c1ccccc1`, for which the “fluorescence, % of fluorescein” value is 0.0313%.

On to `O=C(CCl)Nc1ccccc1`, for which the “fluorescence, % of fluorescein” value is -0.0498%.

With `O=[N+]([O-])c1c2ccccc2cc2ccccc12`, the “fluorescence, % of fluorescein” value is 0.121%.

Consider `Oc1ccc(C2(c3ccc(O)cc3)c3ccccc3-c3ccccc32)cc1`, for which the “fluorescence, % of fluorescein” value was -0.167%.

For `Clc1ccc(COC(Cn2ccnc2)c2ccc(Cl)cc2Cl)cc1` (stereo not given), the molecule was called inactive.

For `CCN(CC)C(=S)[S-].CCN(CC)C(=S)[S-].[Zn+2]`, the “fluorescence, % of fluorescein” value is -0.101%.

In the case of `Cc1ccc(OP(=O)(Oc2ccccc2)Oc2ccccc2)cc1`, the “fluorescence, % of fluorescein” value was -0.016% [at 95.7 µM].

Turning to `CC(=O)OC1(c2ccccc2)CCN(CCc2ccccc2)CC1`, the “fluorescence, % of fluorescein” value is -0.014% [at 95.7 µM].

Consider `O=C(O)c1cc[c]([Hg][Cl])cc1`, for which the “fluorescence, % of fluorescein” value is 0.108%.

With `CCOc1cc(C(C)(C)C)ccc1C1COC(c2c(F)cccc2F)=N1` (stereo not given), the “fluorescence, % of fluorescein” value is 0.175%.

Turning to `S=C=Nc1cccc2ccccc12`, the “fluorescence, % of fluorescein” value was -0.0209%.

Turning to `O=C1c2ccccc2C(=O)C1C(=O)C(c1ccccc1)c1ccc(Cl)cc1` (stereo not given), the “fluorescence, % of fluorescein” value is 0.756%.

As for `CCCCCCCCCCCCCCCC[n+]1ccccc1`, the result was inactive.

In the case of `O=C(NC(=O)c1c(F)cccc1F)Nc1cc(Cl)c(OC(F)(F)C(F)F)c(Cl)c1`, the “fluorescence, % of fluorescein” value is 0.013%.

Take `CCOCCOC(C)=O`: the “fluorescence, % of fluorescein” value is -0.117%.

`CC(C)C1CCC(Cc2ccc(Cl)cc2)C1(O)Cn1cncn1` (stereo not given): the “fluorescence, % of fluorescein” value is 0.0043%.

Turning to `FC(Cl)(Cl)Cl`, the “fluorescence, % of fluorescein” value was -0.0576%.

On to `CCC(C)c1cc([N+](=O)[O-])cc([N+](=O)[O-])c1OC(=O)C=C(C)C` (stereo not given), for which the “fluorescence, % of fluorescein” value was 0.0127%.

With `ClC(Cl)=C(Cl)Cl`, the “fluorescence, % of fluorescein” value was -0.0281%.

Consider `CCCCN(CCCC)C(=S)[S-].CCCCN(CCCC)C(=S)[S-].[Zn+2]`, for which the molecule was called inactive.

For the molecule `CC(=O)Nc1ccc2c(c1)Cc1ccccc1-2`, the “fluorescence, % of fluorescein” value was 0.0294% [at 95.7 µM].

For the molecule `CC(C)CC(C)N` (stereo not given), the “fluorescence, % of fluorescein” value is 0.0059%.

With `O=C(CBr)c1ccc(O)cc1`, the “fluorescence, % of fluorescein” value was 0.0437%.

With `CC(C)(C)c1cc([N+](=O)[O-])cc(C(C)(C)C)c1O`, the “fluorescence, % of fluorescein” value is 0.0154%.

As to `CN(C)CCc1c[nH]c2cccc(O)c12`, the “fluorescence, % of fluorescein” value was 0.559%.

As to `Cc1cc(C(C)(C)c2cc(C)c(O)c(C)c2)cc(C)c1O`, the “fluorescence, % of fluorescein” value is 0.0465%.

For `Oc1ccc(C(=C(Cl)Cl)c2ccc(O)cc2)cc1`, the “fluorescence, % of fluorescein” value is -0.0182%.

As to `c1ccc2c(c1)[nH]c1cnccc12`, the “fluorescence, % of fluorescein” value was 0.0218%.

As to `Oc1c(Cl)c(Cl)cc(Cl)c1Cl`, the “fluorescence, % of fluorescein” value is 0.0937% [at 95.7 µM].

As to `Cc1cc(SCc2sc(-c3ccc(C(F)(F)F)c(F)c3)nc2C)ccc1OCC(=O)O`, the “fluorescence, % of fluorescein” value is -0.128%.

Turning to `O=c1oc2ccccc2c(O)c1Cc1c(O)c2ccccc2oc1=O`, the fluorescence, % of fluorescein is 0.155% [at 18.6 µM].

As to `CC1(C)C(/C=C(\Cl)C(F)(F)F)C1C(=O)OC(C#N)c1cccc(Oc2ccccc2)c1` (stereo not given), the “fluorescence, % of fluorescein” value was 0.0584% [at 95.7 µM].

For the molecule `c1ccc2c(c1)OCC(C1=NCCN1)O2` (stereo not given), the “fluorescence, % of fluorescein” value was -0.0023% [at 46 µM].

As to `Clc1ccc(CCC(Cn2ccnc2)Sc2c(Cl)cccc2Cl)cc1` (stereo not given), the fluorescence, % of fluorescein was 0.0661% [at 18.6 µM].

Turning to `CCN`, the “fluorescence, % of fluorescein” value is 0.0195%.

On to `COc1cc(N)c(Cl)cc1C(=O)NC1CN2CCC1CC2` (stereo not given), for which the “fluorescence, % of fluorescein” value is 0.0239% [at 46 µM].

For the molecule `Cc1cc(C)c(C2=C(OC(=O)CC(C)(C)C)C3(CCCC3)OC2=O)c(C)c1`, the “fluorescence, % of fluorescein” value is -0.0307% [at 95.7 µM].
